Laboratory results reported in PubChem BioAssay (NCI).
About 79,000 compounds went through this panel and 15% of them were active in at least one assay; those are over-represented in the sample as a whole. Values without a mark were called inactive. Calls of active or inactive are those of the source. Rule as the data show it: active = growth inhibition above about 70%; inactive = the rest.

Legend:
[1] = NCI Yeast Anticancer Drug Screen. Data for the rad50 strain (AID 155);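 also: 0% = growth of vehicle-only cultures of the same strain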; conditions: S. cerevisiae rad50 strain growth inhibition, hits give high values
Procedure, shortened: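 Readout: growth inhibition relative to vehicle-treated cultures. Compound exposure was carried out in a genetically defined yeast strain deficient in DNA damage repair.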

[2] = NCI Yeast Anticancer Drug Screen. Data for the mec2-1 strain (AID 157); conditions: S. cerevisiae mec2-1 strain, hits give high values
Procedure, shortened: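 mec2-1 yeast strain, carrying an alteration in DNA damage repair or cell cycle control, was exposed to compounds; growth inhibition was measured relative to vehicle-treated controls.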

[3] = NCI Yeast Anticancer Drug Screen. Data for the sgs1 mgt1 strain (AID 161);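 also: 0% = growth of cultures given vehicle only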; conditions: S. cerevisiae sgs1 mgt1 strain, hits give high values
Procedure, shortened: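 Compounds are added to genetically altered yeast, and growth is compared with cultures given vehicle alone to give percent inhibition.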

[4] = NCI Yeast Anticancer Drug Screen. Data for the cln2 rad14 strain (AID 165);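 also: 0% = growth equal to vehicle treated cultures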; conditions: S. cerevisiae cln2 rad14 strain, hits give high values
Procedure, shortened: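 Yeast carrying cln2 and rad14 alterations (cell cycle control and DNA damage repair) were exposed to compounds. Growth inhibition was measured against vehicle-treated controls.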

[5] = NCI Yeast Anticancer Drug Screen. Data for the bub3 strain (AID 167); conditions: S. cerevisiae bub3 mutant strain, hits give high values
Procedure, shortened: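 Readout: yeast growth inhibition, expressed relative to vehicle-only wells. The test organism is a mutant strain from a panel with lesions in DNA repair or checkpoint genes.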

[6] = NCI Yeast Anticancer Drug Screen. Data for the mlh1 rad18 strain (AID 175); conditions: S. cerevisiae mlh1 rad18 strain growth inhibition, hits give high values
Procedure, shortened: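 Growth inhibition of the yeast strain was measured after compound exposure and expressed relative to vehicle-treated controls. The strain carries defined defects in DNA damage repair.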

[7] = at 5.0 µM (retest, dose inferred, filed as 0.5)
[8] = at 50.0 µM (retest, dose inferred, filed as 5.0)

SMILES | growth inhibition [1, 7] | growth inhibition [1, 8] | growth inhibition ([1]; at 50.0 µM) | growth inhibition [2, 7] | growth inhibition [2, 8] | growth inhibition ([2]; at 50.0 µM) | growth inhibition [3, 7] | growth inhibition [3, 8] | growth inhibition ([3]; at 50.0 µM) | growth inhibition [4, 7] [%] | growth inhibition [4, 8] | growth inhibition ([4]; at 50.0 µM) | growth inhibition [5, 7] | growth inhibition [5, 8] | growth inhibition ([5]; at 50.0 µM) | growth inhibition [6, 7] | growth inhibition [6, 8] | growth inhibition ([6]; at 50.0 µM)
COc1ccccc1NC(=O)C1=C(C)NC(C)=C(C(=O)Nc2ccccc2OC)C1c1ccc(C2C(C(=O)Nc3ccccc3OC)=C(C)NC(C)=C2C(=O)Nc2ccccc2OC)cc1 | 50% | 86% (active) | 75.8% (active) | 31% | 94% (active) | 81.2% (active) | 37% | 92% (active) | 77.5% (active) | 38 | 77% (active) | 44.2% | 40% | 95% (active) | 85.2% (active) | 41% | 95% (active) | 47.9%
O=C/C=C/c1cc([N+](=O)[O-])ccc1Cl | -138% | 77% (active) | 81.5% (active) | -47% | 79% (active) | 79.5% (active) | -59% | 83% (active) | 57.4% | -55 | 46% | 46.1% | -80% | 65% | 79.2% (active) | -137% | 86% (active) | 93.3% (active)
Cc1nc(N)sc1N=Nc1ccc(Cl)cc1 | -16% | 55% | 78% (active) | 7% | 62% | 50% | -5% | 62% | 57.2% | 5 | 24% | 66.7% | 10% | 52% | 81.8% (active) | 21% | 77% (active) | 84.5% (active)
CCCN(CCC)C(=O)c1cccc2ccccc12 | 3% | 7% | 6.8% | 4% | 6% | -19.1% | 1% | 9% | 44.5% | 3 | 22% | -1.9% | 6% | 28% | 27.2% | 6% | 7% | 7.5%
CN(C)CCC[Si]1(C)c2ccccc2CCc2ccccc21 | -6% | 16% | 82.8% (active) | -5% | 15% | 40% | -5% | 17% | 57.4% | -2 | -5% | 19.9% | -8% | 6% | 71.3% (active) | -3% | 26% | 78.8% (active)
CCCCc1ccc(Nc2nc(N)c3[nH]cnc3n2)cc1 | 19% | 35% | 82.1% (active) | 25% | 26% | 84% (active) | 18% | 31% | 36.1% | 21 | 34% | 16.7% | 16% | 31% | 34.7% | 22% | 40% | 91.6% (active)
Cc1ccc(N2CCN(c3c(N)cncc3Br)CC2)cc1 | -4% | -4% | 94% (active) | 6% | 14% | 97.3% (active) | 0% | 18% | 92.8% (active) | 0 | -15% | 46.5% | 19% | 71% (active) | 96% (active) | -4% | -1% | 90.8% (active)
Nc1ccc(S(=O)(=O)Nc2ccccc2)cc1 | -4% | 42% | -7.35% | 7% | 7% | -9.35% | -1% | 3% | 26.1% | 0 | -6% | 50.7% | 37% | -1% | -2.1% | 0% | 4% | 4.25%
CCN(CC)c1cc(Nc2c3ccc(Cl)cc3nc3cc(Cl)ccc23)ccc1O | 1% | 4% | 34.5% | -39% | -3% | -11.2% | -3% | -4% | -4.35% | -6 | -3% | 71.7% (active) | -5% | -10% | 0.75% | 0% | -2% | -0.95%
CCCCCCCCCCCCCC1=NCC(C)(C)N1 | 83% (active) | 100% (active) | 99.2% (active) | 85% (active) | 100% (active) | 97.3% (active) | 91% (active) | 100% (active) | 99.7% (active) | 66 | 99% (active) | 97.8% (active) | 89% (active) | 100% (active) | 99.7% (active) | 82% (active) | 100% (active) | 99.5% (active)
